Calls of active or inactive are those of the source. Unless noted, how the calls were made is not given here.

A short description of assay [1]: liver-stage malaria parasite load reduction – cell-based, known kinase inhibitor set, luminescence, hepatoma host viability (AID 624392).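 Further: infected cells incubated roughly two days before readout.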 The conditions noted are these: Plasmodium liver stage in hepatoma cells, luciferase luminescence, concentration not given here; liver cell % of control: measured here: host liver cell viability; parasite % of control: stronger effect = lower value.

A short description of assay [2]: altered dexamethasone sensitivity, NF-kB reporter, cell-based, luciferase, IL-1B stimulus (AID 624486).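 On percent of negative control (+Dex): 100% = mean signal of vehicle control wells on the plate.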 The following applies: IL-1B + dexamethasone, luminescence; percent of negative control (+Dex): actives lie on both sides, concentration not given here; z-score: measured here: IL-1B alone, no Dex.
A short description of assay [3]: C. elegans survival during P. aeruginosa infection – whole organism (AID 651566).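 Further: tested at 14 µM; sign flipped so higher z means a lower ratio.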 The following applies: C. elegans killed by P. aeruginosa, survival ratio.
Assay [4] in a line: pro-inflammatory signaling induction in mouse macrophages – cell-based, murine, luminescence (AID 652131). The conditions noted are these: murine macrophage pro-inflammatory reporter, stronger effect = higher value.
The target of assay [5] is Cellular tumor antigen p53 (Homo sapiens) (UniProt P04637). In words: GFP-p53 level modulators in HPV16+ cells – imaging, known kinase inhibitor set, EGFP/DsRed ratio (AID 1053116).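 Further: cells exposed to compounds for 24 h at 37 °C before reading.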 The following applies: GFP-p53 stability, stronger effect = higher value; EGFP object count: measured here: GFP-p53 positive objects count.
Cellular tumor antigen p53 (Homo sapiens), sequence (P04637 whole entry, looked up): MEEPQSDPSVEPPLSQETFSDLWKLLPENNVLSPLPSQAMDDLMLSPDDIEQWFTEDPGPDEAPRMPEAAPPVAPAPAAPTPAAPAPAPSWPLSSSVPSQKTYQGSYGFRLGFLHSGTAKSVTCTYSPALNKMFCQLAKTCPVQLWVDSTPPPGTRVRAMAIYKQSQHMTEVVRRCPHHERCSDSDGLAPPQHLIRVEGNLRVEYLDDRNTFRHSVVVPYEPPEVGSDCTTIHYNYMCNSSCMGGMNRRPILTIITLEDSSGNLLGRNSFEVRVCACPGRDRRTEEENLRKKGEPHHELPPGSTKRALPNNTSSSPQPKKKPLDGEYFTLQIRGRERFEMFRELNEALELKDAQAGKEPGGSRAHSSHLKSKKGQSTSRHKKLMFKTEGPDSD
Assay [6] is described as follows: inducers of IRF3 signaling, differentiated THP-1 – cell-based, PMA-stimulated THP-1, luminescence (AID 1053176). The conditions noted are these: PMA-differentiated THP-1, IRF3 reporter luminescence; stronger effect = higher value.
The nature of assay [7]: MELAS cybrid and Rieske KO viability enhancers – cell-based, MELAS cybrids, Rieske KO mouse fibroblasts, CellTiter-Glo, primary screen (AID 1508586;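 active means mean z-score across replicates of 1.96 or higher in either the MELAS or the Rieske mutant cell line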;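 further: z relative to plate mean and SD of compound and empty wells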). The conditions noted are these: low glucose. (In general: In ATP-based viability assays light output follows the ATP content of the culture.)
Setting [8] is: MELAS cybrid survival, CellTiter-Glo 48 h, stronger effect = higher value.
[9] abbreviates: Rieske KO mouse fibroblast survival, CellTiter-Glo 72 h.

In assay [1], `CCn1c(-c2nonc2N)nc2ccncc21` had a liver cell % of control of 99.1%. For the same molecule, in assay [1], the parasite % of control was 98.3% (inactive). In addition, the percent of negative control (+Dex) in assay [2] was 93.5% (inactive). The z-score in assay [2] is -0.26; in assay [3], -0.61 (inactive); in assay [4] it was -0.193 (inactive); in assay [7] (setting [8]), -0.197 (inactive); in assay [7] (setting [9]), -0.472. Moreover, in assay [5], the EGFP object count was found to be 4. Besides, the EGFP/DsRed ratio in assay [5] is 0.405 (inactive). The fraction signal in assay [6] was -0.004 (inactive).

As to `CS(=O)(=O)CCNCc1ccc(-c2ccc3ncnc(Nc4ccc(OCc5cccc(C(F)(F)F)c5)cc4)c3c2)o1`, the liver cell % of control in assay [1] came out at 91.4%. Besides, the parasite % of control in assay [1] is 126% (inactive). Moreover, in assay [2], the percent of negative control (+Dex) is 85% (inactive). Moreover, the z-score in assay [2] is -0.68; in assay [3] it was -0.1 (inactive); in assay [4] it was 0.289 (inactive); in assay [7] (setting [8]) it was 0.798 (inactive); in assay [7] (setting [9]) it was -0.393. Further, the EGFP object count in assay [5] was 4.5. In assay [5], the EGFP/DsRed ratio is 0.109 (inactive). For the same molecule, the fraction signal in assay [6] was 0.018 (inactive).

In assay [1], `c1cnn2ncc(-c3ccnc(Nc4ccc5c(c4)OCCO5)n3)c2c1` showed a liver cell % of control of 141%. In addition, in assay [1], the parasite % of control was 14% (inactive). Besides, in assay [2], the percent of negative control (+Dex) is 5% (active). For the same molecule, the z-score in assay [2] was -9.09; in assay [3], 0.965 (inactive); in assay [4] it was -1.27 (inactive); in assay [7] (setting [8]), 0.529 (inactive); in assay [7] (setting [9]), 0.76. The EGFP object count in assay [5] is 2.5. Further, in assay [5], the EGFP/DsRed ratio was 0.105 (inactive). Moreover, the fraction signal in assay [6] was -0.0005 (inactive).

As for `O=C(O[C@H]1CN[C@H](C#Cc2cc3ncnc(Nc4ccc(Cc5ccccc5)cc4)c3s2)C1)N1CCOCC1`, the liver cell % of control in assay [1] was found to be 106%. Also, the parasite % of control in assay [1] was 85.4% (inactive). For the same molecule, the percent of negative control (+Dex) in assay [2] was 88% (inactive). Besides, the z-score in assay [2] was -1.34; in assay [3], -0.335 (inactive); in assay [4] it was 0.302 (inactive); in assay [7] (setting [8]), -0.24 (inactive); in assay [7] (setting [9]), -0.218. In addition, the EGFP object count in assay [5] is 5.5. Besides, the EGFP/DsRed ratio in assay [5] was 0.104 (inactive). In addition, in assay [6], the fraction signal is -0.006 (inactive).

`FC(F)(F)CNc1nccc(-c2cnn3ncccc23)n1`: the liver cell % of control in assay [1] amounted to 95.3%. The parasite % of control in assay [1] was 264% (inactive). Besides, the percent of negative control (+Dex) in assay [2] was 33.5% (active). The z-score in assay [2] is -6.74; in assay [3] it was -1.18 (inactive); in assay [4], -1.22 (inactive); in assay [7] (setting [8]), 0.365 (inactive); in assay [7] (setting [9]), -0.533. In assay [5], the EGFP object count was 2. For the same molecule, the EGFP/DsRed ratio in assay [5] was 0.0558 (inactive). The fraction signal in assay [6] is -0.0105 (inactive).

In turn, `COc1cc2ncnc(Nc3ccc4c(cnn4Cc4ccccc4)c3)c2cc1OC` showed a liver cell % of control in assay [1] of 114%. The parasite % of control in assay [1] was 129% (inactive). In addition, the percent of negative control (+Dex) in assay [2] is 71.5% (inactive). For the same molecule, the z-score was -2.37 in assay [2]; -0.95 (inactive) in assay [3]; 3.16 (inactive) in assay [4]; 0.162 (inactive) in assay [7] (setting [8]); -0.293 in assay [7] (setting [9]). The EGFP object count in assay [5] came to 4. Also, the EGFP/DsRed ratio in assay [5] is 0.17 (inactive). In addition, in assay [6], the fraction signal was 0.032 (inactive).

In the case of `Cc1cccc(C2NNCC2c2ccc3ncccc3n2)n1` (stereo not given), the liver cell % of control in assay [1] was 89.8%. Besides, the parasite % of control in assay [1] was 104% (inactive). In assay [2], the percent of negative control (+Dex) was 58.5% (inactive). Further, the z-score in assay [2] is -3.81; in assay [3], 0.465 (inactive); in assay [4] it was 0.276 (inactive); in assay [7] (setting [8]) it was 0.0567 (inactive); in assay [7] (setting [9]), -0.176. Further, in assay [5], the EGFP object count amounted to 4. Further, in assay [5], the EGFP/DsRed ratio is 0.132 (inactive). In assay [6], the fraction signal was 0.0035 (inactive).

As for `Fc1ccc(-c2ncn(CCCN3CCOCC3)c2-c2ccncc2)cc1`, the liver cell % of control in assay [1] stood at 110%. In assay [1], the parasite % of control is 145% (inactive). Further, the percent of negative control (+Dex) in assay [2] is 98.5% (inactive). Besides, the z-score was 1.32 in assay [2]; 0.18 (inactive) in assay [3]; -0.092 (inactive) in assay [4]; -1.02 (inactive) in assay [7] (setting [8]); 0.219 in assay [7] (setting [9]). The EGFP object count in assay [5] worked out at 4. The EGFP/DsRed ratio in assay [5] is 0.0405 (inactive). Also, the fraction signal in assay [6] is -0.0075 (inactive).

With `c1ccc(Nc2ncc(-c3ccccc3)o2)cc1`, the liver cell % of control in assay [1] worked out at 98.7%. The parasite % of control in assay [1] was 93.5% (inactive). For the same molecule, the percent of negative control (+Dex) in assay [2] was 246% (active). Further, the z-score is 11.2 in assay [2]; -1.27 (inactive) in assay [3]; 0.128 (inactive) in assay [4]; 1.22 (inactive) in assay [7] (setting [8]); -0.446 in assay [7] (setting [9]). Also, in assay [5], the EGFP object count turned out to be 5. Besides, in assay [5], the EGFP/DsRed ratio was 0.0918 (inactive). Besides, the fraction signal in assay [6] is -0.011 (inactive).

In turn, `NS(=O)(=O)c1ccc(-c2cc3ccncc3cc2OCc2ccccc2)cc1` registered a liver cell % of control in assay [1] of 218%. Further, the parasite % of control in assay [1] was 144% (inactive). For the same molecule, the percent of negative control (+Dex) in assay [2] was 81% (inactive). The z-score in assay [2] is -1.8; in assay [3] it was -0.345 (inactive); in assay [4], 6.56 (active); in assay [7] (setting [8]), -0.151 (inactive); in assay [7] (setting [9]), -0.251. For the same molecule, the EGFP object count in assay [5] was determined as 4.5. Also, the EGFP/DsRed ratio in assay [5] was 0.0743 (inactive). Moreover, the fraction signal in assay [6] is -0.005 (inactive).

In the case of `Cc1nnc(-c2ccc(C)c(-c3ccc(C(=O)NCc4ccc(Cl)cc4)cc3)c2)o1`, the liver cell % of control in assay [1] worked out at 161%. For the same molecule, in assay [1], the parasite % of control was 31.3% (inactive). Also, the percent of negative control (+Dex) in assay [2] is 106% (inactive). The z-score was 1.07 in assay [2]; 0.9 (inactive) in assay [3]; -0.451 (inactive) in assay [4]; -0.978 (inactive) in assay [7] (setting [8]); -0.533 in assay [7] (setting [9]). The EGFP object count in assay [5] came out at 2. Also, the EGFP/DsRed ratio in assay [5] is 0.079 (inactive). For the same molecule, the fraction signal in assay [6] is -0.0105 (inactive).

Consider `COc1ccc(CNC(=O)c2ccc(-c3cc(-c4nnc(C)o4)ccc3C)cc2)cc1`, for which the liver cell % of control in assay [1] amounted to 172%. Besides, the parasite % of control in assay [1] was 67.1% (inactive). Further, the percent of negative control (+Dex) in assay [2] is 102% (inactive). The z-score is 0.42 in assay [2]; 1.23 (inactive) in assay [3]; -0.363 (inactive) in assay [4]; -0.23 (inactive) in assay [7] (setting [8]); -0.248 in assay [7] (setting [9]). For the same molecule, the EGFP object count in assay [5] came out at 3. Further, the EGFP/DsRed ratio in assay [5] is 0.129 (inactive). Moreover, the fraction signal in assay [6] is -0.008 (inactive).

In the case of `COc1cc2c(cc1Nc1nc(Nc3cccc(F)c3C(N)=O)c3cc[nH]c3n1)N(C(=O)CN1CCN(C(C)C)CC1)CC2`, the liver cell % of control in assay [1] was 73.3%. Also, the parasite % of control in assay [1] was 300% (inactive). In assay [2], the percent of negative control (+Dex) is 95.5% (inactive). The z-score in assay [2] is -0.34; in assay [3] it was 0.095 (inactive); in assay [4], -0.476 (inactive); in assay [7] (setting [8]), -0.91 (inactive); in assay [7] (setting [9]), -0.402. Further, the EGFP object count in assay [5] was found to be 4.5. Besides, in assay [5], the EGFP/DsRed ratio was 0.201 (inactive). The fraction signal in assay [6] is 0.004 (inactive).

In assay [1], `Cc1cc(-c2ccco2)cc(C)c1/C=C/c1cncc(-c2nn[nH]n2)c1` came in with a liver cell % of control of 90.5%. Further, in assay [1], the parasite % of control was 119% (inactive). In addition, the percent of negative control (+Dex) in assay [2] was 94% (inactive). Further, the z-score in assay [2] is 0.125; in assay [3] it was 0.545 (inactive); in assay [4], 4.88 (inactive); in assay [7] (setting [8]), -1.12 (inactive); in assay [7] (setting [9]), -0.188. Further, the EGFP object count in assay [5] worked out at 3.5. Further, in assay [5], the EGFP/DsRed ratio is 0.0973 (inactive). Besides, the fraction signal in assay [6] was -0.008 (inactive).

In turn, `CN(C)CCCNc1nccc(-c2c(-c3ccc(F)cc3)nn3cc(C(F)(F)F)ccc23)n1` returned a liver cell % of control in assay [1] of 98.2%. The parasite % of control in assay [1] was 96.1% (inactive). Also, the percent of negative control (+Dex) in assay [2] is 93.5% (inactive). The z-score in assay [2] is 0.05; in assay [3], 0.5 (inactive); in assay [4] it was 2.64 (inactive); in assay [7] (setting [8]), 0.443 (inactive); in assay [7] (setting [9]) it was -0.332. The EGFP object count in assay [5] came out at 4. For the same molecule, in assay [5], the EGFP/DsRed ratio was 0.104 (inactive). Moreover, in assay [6], the fraction signal was -0.008 (inactive).
